Reference: ChEMBL document CHEMBL1157539, “Thousands of chemical starting points for antimalarial lead identification” (Nature, 2010)

tested on: Plasmodium falciparum; test: GSK_TCMDC: Inhibition of Plasmodium falciparum 3D7 in whole red blood cells, using parasite LDH activity as an index of growth. Test compounds present at 2uM; type: functional

Compound | Inhibition
COc1cc2c(cc1OC)CN(CCc1ccc(NC(=O)c3cc4cc(Cl)ccc4[nH]3)cc1)CC2 | 90%
CCC(=O)c1ccc(-c2ccc(=O)n(CC(=O)N(CCN(CC)CC)Cc3ccc(-c4ccc(C(F)(F)F)cc4)cc3)n2)cc1 | 98%
Cc1cccc2c(C(=O)NC3CCN(Cc4ccccc4)CC3)cc(-c3cccnc3)nc12 | 81%
COC(=O)c1ccc(-c2ccc(C(=O)NCC3CCN(c4nc(N)c5cc(OC)c(OC)cc5n4)CC3)cc2)cc1 | 98%
N=C(N)NC(=O)Nc1cc(Cl)c(Br)c(Cl)c1 | 100%
O=C(O)C(F)(F)F.c1cc(CNCCc2ccncc2)cc(-c2csc(-c3nc4ccccc4[nH]3)c2)c1 | 100%
O=C(Nc1cccc(-c2cccc(-c3nc4cc(C(F)(F)F)ccc4[nH]3)c2)c1)c1csnn1 | 99%
CCc1ccc(C2CCN(CCCCNC(=O)c3ccc(-c4ccc(Cl)cc4)cc3)CC2)c(O)c1 | 100%
Fc1ccccc1C=NN=c1cc[nH]c2ccc(C(F)(F)F)cc12 | 100%
CC(=O)C1=NN(c2ccc(C)cc2)C(c2cccs2)N1c1ccccc1 (centres undefined) | 89%
CC(C)Oc1ccc2c(c1)OC(c1ccccc1)(C(F)(F)F)NC2=O (centres undefined) | 100%
O=C(/C=C/c1ccc(Cl)c(Cl)c1)NCCCCCN1CCC(NC(=S)Nc2ccc(F)cc2F)CC1 | 100%
COc1ccc(NC(=O)NC2CCN(CCCOc3ccnc4cc(Cl)ccc34)C2)cc1OC (centres undefined) | 90%
CCOC(=O)c1cc(C(=O)NCCCCN2CCC(c3cn(C)c4ccccc34)CC2)ccc1-c1ccc(C(F)(F)F)cc1 | 91%
